# Results taken from ChEMBL document CHEMBL1857833, “Screening and optimization of specific chemical series against human African Trypanosomiasis (HAT)”.
# Hit rate of the full screen: of about 4,400 compounds, about 390 (8.9%) showed an effect of 50% or more. Only a selection was taken, and strong results are over-represented in it overall.
# System: Trypanosoma brucei
# Assay: DNDI: Inhibition of Human African Trypanosomiasis, SBRI 427, in vitro at 2 ug.mL-1
# Format: functional
row,SMILES,% inhibition [%]
1,CCN(C)Cc1coc(-c2cccc(F)c2)n1,-10
2,O/N=C(/c1ccnc(Oc2cc(Cl)ccc2Cl)c1)N1CCC=N1,32
3,O/N=C(\NC1CCc2ccccc21)c1ccnc(Oc2cccc3cnccc23)c1 (centres undefined),18
4,N/C(=N\O)c1ccc(Oc2ccc3ccccc3c2)nc1,12
5,CSCCN/C(=N\O)c1ccc(C)nc1Oc1ccc2ccccc2c1,7
6,CCC(C)(C)N/C(=N\O)c1ccc(C)nc1Oc1cc(C)cc(C)c1,24
7,CSc1ccc(Oc2nc(C)ccc2/C(=N/O)NCC2CC2)cc1C,14
8,CN1CCC(N(C)Cc2coc(-c3cccc4ccccc34)n2)CC1,69
9,O/N=C(\NCc1cc(F)cc(F)c1)c1cccnc1Oc1ccc(Cl)cc1,59
10,Cc1cccc(N2CCN(Cc3coc(-c4ccc(OC(F)(F)F)cc4)n3)CC2)c1C,-7
11,O/N=C(\NCCN1CCCC1)c1cccnc1Oc1ccccc1F,30
12,CCOC(=O)c1cn(Cc2coc(-c3ccc(OCC)cc3)n2)nc1C(F)(F)F,-15
13,CCOc1ccc(Oc2cc(/C(=N/O)NCC3CCCCC3)ccn2)cc1,33
14,CN(CCc1ccccn1)Cc1coc(-c2ccc(Cl)cc2Cl)n1,-26
15,COc1ccc(CNCc2coc(-c3cccc4ccccc34)n2)c(OC)c1,57
16,COc1cc(-c2nc(CNC(C)c3ccccc3)co2)cc(OC)c1OC (centres undefined),0
17,COc1cccc(Oc2ccc(/C(=N/O)NC3CC(C)CC(C)(C)C3)cn2)c1 (centres undefined),7
18,COc1ccc(-c2nc(CNCCc3ccccc3OC)co2)cc1,-4
19,Cc1ccc(/C(=N/O)NC2CC2)c(Oc2ccc(Cl)cc2)n1,9
20,COc1cccc(Oc2ccc(/C(=N/O)NCC3CCCCC3)cn2)c1,87
21,COc1cc(C)ccc1Oc1nc(C)ccc1/C(=N/O)NCCSC,-7
22,Cc1ccc(/C(=N/O)NCc2ccccn2)c(OCc2ccccn2)n1,-11
23,CCc1ccc(Oc2ncccc2/C(=N/O)NCc2ccccc2)cc1,99
24,O/N=C(\NCc1ccccc1)c1ccc(Oc2ccc(Cl)cc2)nc1,57
25,Cc1cccc(Oc2ccc(/C(=N/O)n3ccnc3)cn2)c1,15
26,CCCCN(CC#N)Cc1coc(-c2ccc(OC)cc2)n1,1
27,CSc1ccccc1Oc1ncccc1/C(=N/O)NCCN1CCCC1,22

row,SMILES,% inhibition [%]
1,Cc1cn(Cc2coc(-c3cccc4ccccc34)n2)cn1,1
2,Cc1cc(C)cc(Oc2ccc(/C(N)=N/O)cn2)c1,11
3,O/N=C(/c1ccc(Oc2cccc3cccnc23)nc1)n1ccnc1,-3
4,Clc1ccccc1-c1nc(CN2CCCCCCC2)co1,14
5,N/C(=N\O)c1ccc(Oc2ccc(Cl)cc2)nc1,15
6,Fc1ccc(-c2nc(CNCCN3CCCCC3)co2)cc1,-17
7,CCOc1cccc(-c2nc(CN(C)CC#N)co2)c1,15
8,CN(CCCNCc1coc(-c2cccc(F)c2)n1)c1ccccc1,5
9,COCC(C)N/C(=N\O)c1ccc(Oc2cc(C)cc(C)c2)nc1 (centres undefined),1
10,Cc1ccc(-c2nc(CN(Cc3ccccn3)Cc3ccccn3)co2)cc1,83
11,COC(=O)C1CCN(/C(=N\O)c2cccnc2OCc2ccccc2)CC1,61
12,CSc1ccc(Oc2nc(C)ccc2/C(=N/O)N2CCSC2)cc1,1
13,N#CCCN(Cc1ccccc1)Cc1coc(-c2ccc(F)cc2)n1,-7
14,CN(/C(=N\O)c1ccc(Oc2cccc3ccccc23)nc1)C1CCCCC1,25
15,O/N=C(/c1cccnc1OCc1ccccc1F)n1ccnc1,-10
16,COc1ccc(CN/C(=N\O)c2cccnc2Oc2ccccc2)cc1,14
17,Cc1ccc(C(C)C)c(Oc2cc(/C(=N/O)N3C(C)CCC3C)ccn2)c1 (centres undefined),8
18,Cc1cccc(Oc2ccc(/C(=N/O)NC3CCC(C)CC3)cn2)c1 (centres undefined),59
19,Cc1cc(C)cc(Oc2ccc(/C(=N/O)NC3CCN(Cc4ccccc4)C3)cn2)c1 (centres undefined),-11
20,CCOc1ccc(-c2nc(CN(C)CC#N)co2)cc1,4
21,O=C(c1ccco1)N1CCN(Cc2coc(-c3ccc(Cl)cc3Cl)n2)CC1,21
22,Cc1ccc(/C(=N/O)N2C(C)C=CC2C)c(Oc2cccc(C(C)C)c2)n1 (centres undefined),20
23,CC1CCCCC1NCc1coc(-c2ccccc2Cl)n1 (centres undefined),-2
24,Cc1ccc(Oc2ncccc2/C(=N/O)N2CC(C)CC(C)C2)c2c1CCC2 (centres undefined),6
25,O/N=C(\NCCN1CCOCC1)c1cccnc1Oc1ccc2c(c1)CCCC2,8
26,Cc1ccc(Oc2cc(/C(=N/O)N3CCCCC3)ccn2)c2c1CCC2,19
27,COc1cc(C)ccc1Oc1nc(C)ccc1/C(=N/O)NCc1cc(F)cc(F)c1,98
